USP2a inh = USP2a (human) protease inhibition; O75604; USP2 core, Ub-CHOP2 coupled fluorogenic reporter, 485/531; Potency, µM (doses to about 38.3 µM), for inactives: at the highest dose activity change, negative = inhibition, most hits filed as inhibitors; 330,000 compounds, 0.01% hits;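 also: potency is read from the fitted curve at half-maximal effect; plate controls were DMSO wells for no effect and full inhibition by NEM control for full effect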
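Deubiquitinase activity read as fluorescence (485/531 nm) after Ub-CHOP2 cleavage activates the enterokinase reporter on its substrate; USP2 core 10nM, Ub-CHOP2 and substrate 25nM each, 30min compound preincubation then 60min RT; data normalized to NEM, curves fitted.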
PI5P4Ka inh = PI5P4K alpha (human) kinase inhibition; PI5P4Kalpha enzyme, ADP-Glo luminescence, 60 min; active compounds read low; max response, %; 330,000 compounds, 1.2% hits; active = max response of -50% or lower; inconclusive = between -30% and -50%; inactive = -30% or higher; also: value at the top dose of about 77 µM; % is scaled to controls: 0 for no effect and ±100 for the full control effect
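Luminescence from ADP-Glo served as readout of PI5P4Kalpha activity in a qHTS format. Reaction: enzyme, substrate, compound, ATP at 5 microM final, 60 min at RT.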
WRN helicase inh-1 = blocks human WRN helicase; 360,000 compounds, 0.46% hits; AID 651768; Potency, µM (doses to about 114 µM), without a hit: at the highest dose activity change, negative = inhibition, hits mostly inhibitors; Q14191; WRN helicase unwinding, fluorescent forked duplex, kinetic; also: potency is read from the fitted curve at half-maximal effect; % is scaled to controls: 0 for no effect and ±100 for the full control effect; nearly all actives have a fitted effect of over 55% in size
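Enzyme (20 nM final) and test compound sit together 15 min at room temperature before substrate addition. Substrate is a single-forked duplex oligonucleotide (100 nM) labelled with fluorophore and quencher, with 2 mM ATP; helicase unwinding raises red fluorescence, read kinetically.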
USP1 inh = USP1/UAF1 (human) deubiquitinase inhibition. Potency, µM (titrated, usually from 57.1 µM), for the others: at the top dose activity change, negative = inhibition, actives largely listed as inhibitors. 390,000 compounds, 0.23% hits. recombinant USP1/UAF1, Ub-Rhodamine cleavage fluorescence. AID 743255. O94782; also: potency is read from the fitted curve at half-maximal effect; % is scaled to controls: 0 for no effect and ±100 for the full control effect; nearly all actives have a fitted effect of over 60% in size
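1 nM enzyme complex + cpd, 15 min RT; start with Ub-Rho 150nM final; kinetic fluorescence ex 480/em 540, 6 reads q60 s. Buffer 50mM HEPES pH 7.8, 0.5mM EDTA, 0.1 mg/ml BSA, 1mM TCEP, 0.01% Tween-20.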
PLK1 PBD block = blocks phosphopeptide binding to human PLK1 polo-box domain | Potency, µM, for the others: max response, negative = inhibition, hits mostly inhibitors | 360,000 compounds, 2.8% hits | Plk1 PBD binding of FITC phosphopeptide, fluorescence polarization | P53350 | AID 720504; also: potency is read from the fitted curve at half-maximal effect; series mostly up to about 57 µM; % is scaled to controls: 0 for no effect and ±100 for the full control effect; nearly all actives have a fitted effect of over 65% in size
WRN helicase inh-2 = WRN helicase inhibition, cherry-pick retest | shares compounds with WRN helicase inh-1 | WRN helicase DNA unwinding, fluorescence kinetic | Potency, µM (highest dose often 57.1 µM), without a hit: at the highest dose activity, negative = inhibition, most hits filed as inhibitors | 610 compounds, 63% hits | AID 720497; also: potency is read from the fitted curve at half-maximal effect; nearly all actives have a fitted effect of over 65% in size
TO DNA binding = binds DNA, flagged in WRN inhibitor counterscreen; thiazole orange DNA binding displacement, fluorescence; Potency, µM (series often up to 57.1 µM), for inactives: at the top dose activity change, negative = inhibition, actives largely listed as inhibitors; shares compounds with WRN helicase inh-1; 610 compounds, 10% hits;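 also: drop in dye fluorescence marks compound binding to DNA; potency is read from the fitted curve at half-maximal effect; % is scaled to controls: 0 for no effect and ±100 for the full control effect; nearly all actives have a fitted effect of over 60% in size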
BLM counter = BLM helicase inhibition, WRN selectivity check. Recombinant BLM helicase DNA unwinding, red fluorescence. Potency, µM (doses to about 57.1 µM), for inactives: at the highest dose activity change, negative = inhibition, most hits filed as inhibitors. 610 compounds, 60% hits. shares compounds with WRN helicase inh-1; also: potency is read from the fitted curve at half-maximal effect; nearly all actives have a fitted effect of over 60% in size
The depositor's hits bear a star; ? = inconclusive; . = no result given; [ ] = remark or other dose. Only some compounds are listed: those with a hit (about 3.3% of all), similar ones and a draw of the others. Unless noted, calls follow the shape of the dose curve; as a rule, active = well fitted curve in the direction sought with a large enough effect; inconclusive = small, poorly fitted or top-dose-only effect, or another doubt; inactive = no such curve, though single readings can be large; an effect the other way counts as inactive or inconclusive.

SMILES	USP2a inh	PI5P4Ka inh	WRN helicase inh-1	USP1 inh	PLK1 PBD block	WRN helicase inh-2	TO DNA binding	BLM counter
CN(C)CCC(=O)C(Cc1ccccc1)c1ccccc1 (stereo unspecified)	.	-5	7.9µM*	-15%	4.7µM*	-22%	-2%	-18%
O=C(O)COc1ccc(/C=N/NC(=O)c2ccc(-c3csc(Nc4ccc(Cl)cc4)n3)cc2)cc1	3%	-69*	13µM*	?	?	4.3µM*	5.4µM*	0.86µM*
O=C1C(=Cc2ccco2)CCC1=Cc1ccco1	.	-84*	3.5µM*	?	?	7.6µM*	2%	7.6µM*
CCCn1c(SCc2ccccc2)nc2c1c(=O)[nH]c(=O)n2C	1%	-10	-32%	-2%	?	.	.	.
CC(C)c1cnc2c(c1SCc1cccc(F)c1)c(=O)n(C)c(=O)n2C	.	.	.	-8%	.	.	.	.
CCOC(=O)c1cccc(NC(=O)CN2C(=O)CC(C)(C)Sc3ccccc32)c1	.	.	.	-19%	.	.	.	.
CN1CCN(C(=S)C(=O)Nc2ccc(Br)cc2)CC1	13%	-56*	45µM*	-7%	2.4µM*	3%	-4%	-25%
O=C(O)c1ccc(S(=O)(=O)/N=C2\C=C(Nc3ccccc3F)C(=O)c3ccccc32)cc1	1%	?	40µM*	2.5µM*	30µM*	?	-26%	?
Cc1oc(-c2ccc(C(=O)NCc3ccc(Cl)cc3)cc2)nc1CS(=O)(=O)c1ccccc1	.	.	.	-14%	.	.	.	.
CCOC(=O)C(=O)Nc1sc(C(=O)N(CC)CC)c(C)c1C#N	7%	-9	-2%	-16%	-16%	.	.	.
Cc1nn(-c2ccccc2)c(Cl)c1/C=C1\SC(=S)NC1=O	1%	.	-15%[11.6 µM]	-17%	?	.	.	.
Cc1cc(C)c(NC(=O)C(C)n2nc(-c3ccc(C)c(C)c3)ccc2=O)c(C)c1 (stereo unspecified)	.	.	.	-25%	.	.	.	.
Cc1ccc(NC(=O)Cn2ccn(-c3ccccc3)c(=O)c2=O)cc1	.	.	.	-4%	.	.	.	.
CCOC(=O)C1=C(CN(CC)Cc2ccccc2)NC(=O)NC1c1ccc(OC(C)C)cc1 (stereo unspecified)	.	.	.	-26%	.	.	.	.
Cc1cc(C)cc(NC(=O)c2cccc(C(=O)Nc3cc(C)cc(C)c3)c2)c1	.	.	.	-25%	.	.	.	.
Cc1cc(N2CCCCC2)nc2c(C)cccc12	-5%	3	11%	-26%	-6%	.	.	.
CCOC(=O)c1c(C)[nH]c(=S)c(C#N)c1-c1ccc(OC)cc1	3%	.	1%	-17%	-20%	.	.	.
COc1ccc(-n2nnnc2SCC(=O)c2ccc(O)c(O)c2)cc1	-1%	.	16µM*	-10%	0%	6.8µM*	?	11µM*
CN(c1ccccc1)c1ccc(/C=C(\CCC(=O)O)c2nc3ccccc3s2)cc1[N+](=O)[O-]	0%	?	27µM*	-13%	24µM*	22µM*	27µM*	8.6µM*
O=C(O)c1cc(N/N=C/c2ccc(-c3ccccc3)cc2)ccc1Cl	-10%	?	-21%	-21%	9.5µM*	.	.	.
